According to the supplement of paper PMC10849652:
The full data set covers some 8,800 targets. This sample favours those with a hit. About 0.5% of all pairs of compound and target were hits.

Compound: C1=CC=C(C=C1)[C@H](COC2=CC3=C(C=C2)NC(=O)N3)NC(=O)C4=CC=CN(C4=O)CC5=CC(=C(C=C5)F)F
Assay: log2 fold change, soluble protein after heating vs DMSO (PISA); higher = thermal stabilisation; K562 lysate, 10 uM; active = over 0.2 and 3.5 SD of the protein, either way, in both replicates (recomputed)
Procedure, shortened: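 K562 pellets were dounce-homogenised in PBS pH 7.4 containing 1 mM MgCl2, and the crude extract, at 1 mg/mL protein, was exposed to 10 μM compound for 30 min. Aliquots were heated for 3 min across 48°C-58°C, pooled, brought to 0.5% NP-40 at 4°C and spun at 21,000xg for 90 min, with the supernatant taken as soluble protein. TMTpro 16plex LC-MS/MS with equalised channel sums quantified that protein. Values are log-two fold changes in thermal stability relative to solvent controls, taken from duplicates.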

UniProt Q9NRP7, sequence (Q9NRP7 whole entry, looked up): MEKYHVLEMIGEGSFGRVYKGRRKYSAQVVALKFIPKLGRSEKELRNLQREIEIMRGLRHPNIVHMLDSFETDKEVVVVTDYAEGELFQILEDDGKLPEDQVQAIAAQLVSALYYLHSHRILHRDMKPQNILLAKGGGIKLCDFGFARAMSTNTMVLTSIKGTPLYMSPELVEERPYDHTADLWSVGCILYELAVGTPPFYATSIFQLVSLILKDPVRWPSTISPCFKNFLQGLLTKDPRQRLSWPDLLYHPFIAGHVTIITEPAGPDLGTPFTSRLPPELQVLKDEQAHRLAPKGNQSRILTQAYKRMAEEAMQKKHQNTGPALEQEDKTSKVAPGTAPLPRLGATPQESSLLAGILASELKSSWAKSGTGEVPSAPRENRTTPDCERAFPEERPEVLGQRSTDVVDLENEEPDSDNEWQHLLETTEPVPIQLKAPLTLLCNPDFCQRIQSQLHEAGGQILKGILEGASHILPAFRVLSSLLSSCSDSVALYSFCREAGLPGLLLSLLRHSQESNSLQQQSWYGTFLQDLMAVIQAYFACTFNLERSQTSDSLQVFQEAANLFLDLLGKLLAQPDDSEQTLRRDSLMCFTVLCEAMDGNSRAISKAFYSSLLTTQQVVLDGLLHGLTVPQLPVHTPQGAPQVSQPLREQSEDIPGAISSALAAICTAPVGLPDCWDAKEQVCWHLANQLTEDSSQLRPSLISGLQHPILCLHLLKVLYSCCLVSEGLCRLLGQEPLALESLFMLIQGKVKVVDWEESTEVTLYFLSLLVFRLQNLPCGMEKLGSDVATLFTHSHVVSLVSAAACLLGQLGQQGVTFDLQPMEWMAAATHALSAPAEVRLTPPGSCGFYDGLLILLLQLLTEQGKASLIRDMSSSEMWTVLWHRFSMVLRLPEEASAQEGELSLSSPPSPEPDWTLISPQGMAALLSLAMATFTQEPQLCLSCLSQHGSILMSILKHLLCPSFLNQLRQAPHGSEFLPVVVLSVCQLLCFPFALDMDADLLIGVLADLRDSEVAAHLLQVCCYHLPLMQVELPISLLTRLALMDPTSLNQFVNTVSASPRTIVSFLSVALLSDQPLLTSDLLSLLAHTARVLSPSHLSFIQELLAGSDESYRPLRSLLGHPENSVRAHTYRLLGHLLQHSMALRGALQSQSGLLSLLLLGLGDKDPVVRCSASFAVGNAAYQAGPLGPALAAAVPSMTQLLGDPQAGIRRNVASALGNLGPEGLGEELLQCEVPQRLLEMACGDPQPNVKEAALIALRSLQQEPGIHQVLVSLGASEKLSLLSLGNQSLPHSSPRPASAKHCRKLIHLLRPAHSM
UniProt Q15506, sequence (Q15506 whole entry, looked up): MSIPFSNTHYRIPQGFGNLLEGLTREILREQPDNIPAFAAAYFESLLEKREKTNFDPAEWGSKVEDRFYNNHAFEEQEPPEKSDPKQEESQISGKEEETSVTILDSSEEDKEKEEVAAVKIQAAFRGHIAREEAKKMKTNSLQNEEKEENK
UniProt Q53T94, sequence (Q53T94 whole entry, looked up): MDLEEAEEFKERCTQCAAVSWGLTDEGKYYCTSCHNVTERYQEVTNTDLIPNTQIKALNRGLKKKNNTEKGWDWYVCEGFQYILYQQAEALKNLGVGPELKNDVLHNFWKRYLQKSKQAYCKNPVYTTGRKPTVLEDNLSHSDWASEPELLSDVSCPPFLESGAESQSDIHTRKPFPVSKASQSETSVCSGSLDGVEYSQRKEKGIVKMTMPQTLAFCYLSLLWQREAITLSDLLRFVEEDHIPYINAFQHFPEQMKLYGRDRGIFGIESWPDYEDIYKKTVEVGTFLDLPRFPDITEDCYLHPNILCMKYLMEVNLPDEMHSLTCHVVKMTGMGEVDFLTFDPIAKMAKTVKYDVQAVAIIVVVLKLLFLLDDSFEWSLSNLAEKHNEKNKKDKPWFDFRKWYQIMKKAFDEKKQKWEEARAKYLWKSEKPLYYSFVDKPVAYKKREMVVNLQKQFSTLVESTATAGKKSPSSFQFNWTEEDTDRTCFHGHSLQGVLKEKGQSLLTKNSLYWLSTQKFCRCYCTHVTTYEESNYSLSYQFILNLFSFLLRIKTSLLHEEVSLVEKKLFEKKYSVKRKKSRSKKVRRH
UniProt Q99963, sequence (Q99963 whole entry, looked up): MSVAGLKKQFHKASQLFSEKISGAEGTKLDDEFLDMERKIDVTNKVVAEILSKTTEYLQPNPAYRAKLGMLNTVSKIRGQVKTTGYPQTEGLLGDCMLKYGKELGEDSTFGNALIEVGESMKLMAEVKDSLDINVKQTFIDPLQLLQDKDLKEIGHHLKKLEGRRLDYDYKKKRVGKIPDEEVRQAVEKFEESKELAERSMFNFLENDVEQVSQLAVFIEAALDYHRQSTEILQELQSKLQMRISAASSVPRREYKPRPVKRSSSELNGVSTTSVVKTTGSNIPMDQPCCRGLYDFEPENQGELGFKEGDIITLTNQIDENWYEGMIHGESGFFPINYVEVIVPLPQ
UniProt Q9NTJ3, sequence (Q9NTJ3 whole entry, looked up): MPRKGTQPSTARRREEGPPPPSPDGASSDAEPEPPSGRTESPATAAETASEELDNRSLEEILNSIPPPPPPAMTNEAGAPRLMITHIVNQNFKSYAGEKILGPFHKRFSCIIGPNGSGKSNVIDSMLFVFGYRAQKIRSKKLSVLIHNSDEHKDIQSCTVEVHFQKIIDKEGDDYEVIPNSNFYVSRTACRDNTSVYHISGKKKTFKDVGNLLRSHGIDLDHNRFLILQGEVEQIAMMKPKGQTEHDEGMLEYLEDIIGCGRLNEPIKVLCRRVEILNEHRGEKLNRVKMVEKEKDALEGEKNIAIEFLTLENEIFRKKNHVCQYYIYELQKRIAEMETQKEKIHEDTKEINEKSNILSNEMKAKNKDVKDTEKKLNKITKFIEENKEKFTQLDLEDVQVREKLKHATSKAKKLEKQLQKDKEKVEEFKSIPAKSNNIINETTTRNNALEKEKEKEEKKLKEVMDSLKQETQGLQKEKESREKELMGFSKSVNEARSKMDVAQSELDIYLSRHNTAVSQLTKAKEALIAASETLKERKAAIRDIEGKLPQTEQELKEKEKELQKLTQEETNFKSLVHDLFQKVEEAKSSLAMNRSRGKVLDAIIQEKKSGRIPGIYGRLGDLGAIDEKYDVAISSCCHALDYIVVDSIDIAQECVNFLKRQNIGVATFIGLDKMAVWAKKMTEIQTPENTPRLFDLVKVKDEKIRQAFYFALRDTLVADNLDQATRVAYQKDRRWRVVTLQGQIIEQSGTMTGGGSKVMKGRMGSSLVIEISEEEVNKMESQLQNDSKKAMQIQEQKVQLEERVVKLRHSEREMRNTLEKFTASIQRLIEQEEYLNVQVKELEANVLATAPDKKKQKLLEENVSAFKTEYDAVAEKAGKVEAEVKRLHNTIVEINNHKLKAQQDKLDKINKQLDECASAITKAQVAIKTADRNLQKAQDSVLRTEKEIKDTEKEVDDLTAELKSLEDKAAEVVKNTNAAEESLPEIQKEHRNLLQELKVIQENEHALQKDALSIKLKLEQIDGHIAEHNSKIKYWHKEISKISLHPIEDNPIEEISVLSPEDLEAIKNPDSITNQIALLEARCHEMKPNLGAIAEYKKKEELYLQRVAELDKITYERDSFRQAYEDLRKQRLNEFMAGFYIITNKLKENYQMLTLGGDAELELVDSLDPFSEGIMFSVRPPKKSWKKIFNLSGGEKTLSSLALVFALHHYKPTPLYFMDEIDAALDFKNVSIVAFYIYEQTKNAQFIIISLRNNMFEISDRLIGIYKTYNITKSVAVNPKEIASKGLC
UniProt Q15527, sequence (Q15527 whole entry, looked up): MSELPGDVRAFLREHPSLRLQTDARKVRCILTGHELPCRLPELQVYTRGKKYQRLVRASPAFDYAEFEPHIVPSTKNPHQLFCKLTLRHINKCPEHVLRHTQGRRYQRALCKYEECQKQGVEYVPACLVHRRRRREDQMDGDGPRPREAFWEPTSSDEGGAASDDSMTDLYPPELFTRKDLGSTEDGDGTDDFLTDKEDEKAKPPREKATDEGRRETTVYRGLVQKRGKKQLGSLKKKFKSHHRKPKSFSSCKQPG
UniProt Q9H7B4, sequence (Q9H7B4 whole entry, looked up): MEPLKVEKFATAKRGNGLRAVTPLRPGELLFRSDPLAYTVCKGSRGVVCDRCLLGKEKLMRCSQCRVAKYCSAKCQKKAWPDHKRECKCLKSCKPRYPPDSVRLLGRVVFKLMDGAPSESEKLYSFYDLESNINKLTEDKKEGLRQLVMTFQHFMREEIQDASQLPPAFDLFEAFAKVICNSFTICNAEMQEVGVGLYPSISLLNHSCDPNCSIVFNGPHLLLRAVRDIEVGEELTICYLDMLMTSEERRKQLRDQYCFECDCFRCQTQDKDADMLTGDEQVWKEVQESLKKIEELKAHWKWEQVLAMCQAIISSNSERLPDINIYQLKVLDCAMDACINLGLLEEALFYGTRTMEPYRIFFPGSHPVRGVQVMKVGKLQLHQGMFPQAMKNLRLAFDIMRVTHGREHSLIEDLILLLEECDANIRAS
UniProt Q14534, sequence (Q14534 whole entry, looked up): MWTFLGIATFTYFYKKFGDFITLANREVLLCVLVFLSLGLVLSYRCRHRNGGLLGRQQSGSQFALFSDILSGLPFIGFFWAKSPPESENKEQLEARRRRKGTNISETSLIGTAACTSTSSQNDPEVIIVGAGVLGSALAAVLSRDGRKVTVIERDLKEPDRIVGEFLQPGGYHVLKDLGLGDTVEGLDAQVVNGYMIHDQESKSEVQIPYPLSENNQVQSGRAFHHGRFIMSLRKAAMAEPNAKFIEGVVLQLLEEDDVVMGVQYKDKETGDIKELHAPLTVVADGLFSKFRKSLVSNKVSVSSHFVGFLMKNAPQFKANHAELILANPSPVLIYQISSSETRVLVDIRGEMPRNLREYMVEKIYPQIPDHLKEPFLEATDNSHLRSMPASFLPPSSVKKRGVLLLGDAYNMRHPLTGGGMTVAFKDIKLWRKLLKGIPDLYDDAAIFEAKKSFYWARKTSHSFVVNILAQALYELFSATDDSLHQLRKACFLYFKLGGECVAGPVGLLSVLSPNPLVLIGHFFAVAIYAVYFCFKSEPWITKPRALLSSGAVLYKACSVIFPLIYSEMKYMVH

Row | Target | log2 fold change
1 | SMYD3 (UniProt Q9H7B4) | 0.028 (inactive)
2 | SPAG1 (UniProt Q07617) | -0.046 (inactive)
3 | SP1 (UniProt P08047) | 0.007 (inactive)
4 | SLC27A4 (UniProt Q6P1M0) | 0.106 (inactive)
5 | SMC1B isoform 3 (UniProt Q8NDV3) | 0.009 (inactive)
6 | SH3GL1 (UniProt Q99961) | 0.007 (inactive)
7 | STMN3 (UniProt Q9NZ72) | 0.046 (inactive)
8 | SFN (UniProt P31947) | 0.039 (inactive)
9 | SRGN (UniProt P10124) | 0.101 (inactive)
10 | SLC38A10 (UniProt Q9HBR0) | 0.007 (inactive)
11 | STK36 (UniProt Q9NRP7) | -0.014 (inactive)
12 | SPA17 (UniProt Q15506) | 0.057 (inactive)
13 | STUB1 (UniProt Q9UNE7) | -0.04 (inactive)
14 | SLC16A1 (UniProt P53985) | -0.015 (inactive)
15 | SPAG5 (UniProt Q96R06) | 0.006 (inactive)
16 | SLC12A6 (UniProt Q9UHW9) | 0.006 (inactive)

Row | Target | log2 fold change
17 | TAF1B (UniProt Q53T94) | -0.073 (inactive)
18 | SF3B6 (UniProt Q9Y3B4) | 0.052 (inactive)
19 | SORBS3 (UniProt O60504) | 0.047 (inactive)
20 | SRPK1 (UniProt Q96SB4) | -0.002 (inactive)
21 | SURF2 (UniProt Q15527) | -0.013 (inactive)
22 | SPIRE1 (UniProt Q08AE8) | -0.008 (inactive)
23 | SQLE (UniProt Q14534) | 0.044 (inactive)
24 | SPG11 (UniProt Q96JI7) | -0.22 (inactive)
25 | SYNE2 isoform 2 (UniProt Q8WXH0) | -0.037 (inactive)
26 | SMC4 (UniProt Q9NTJ3) | -0.033 (inactive)
27 | TADA3 (UniProt O75528) | 0.043 (inactive)
28 | SMC4 (UniProt C9JJ64) | -0.189 (inactive)
29 | SH3GL3 isoform 3 (UniProt Q99963) | 0.024 (inactive)
30 | SNAP23 (UniProt O00161) | 0.059 (inactive)
31 | STOML2 (UniProt Q9UJZ1) | -0.008 (inactive)
32 | SULT1A1 (UniProt P50225) | -0.022 (inactive)
